# Screen size: about 310,000 compounds; about 1,600 (0.52%) were called active.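 Rule for the calls: active = activation above the mean of controls blocked by dofetilide plus 5 SD; inactive = the rest.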 For the sample, actives were picked, then their nearest neighbours and some compounds at random.
# Biological target: Voltage-gated inwardly rectifying potassium channel KCNH2 (Homo sapiens) (UniProt Q12809)
# Test: hERG rescue from dofetilide block, primary screen, cell-based, CHO-hERG, FluxOR thallium flux, dofetilide IC70 (AID 1511);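 note: thallium influx through hERG after potassium depolarization seen as dye fluorescence rise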
# Details: dofetilide IC70 present, at 10 µM, hits give high values
# Sequence of Voltage-gated inwardly rectifying potassium channel KCNH2 (Homo sapiens) (Q12809 whole entry, looked up): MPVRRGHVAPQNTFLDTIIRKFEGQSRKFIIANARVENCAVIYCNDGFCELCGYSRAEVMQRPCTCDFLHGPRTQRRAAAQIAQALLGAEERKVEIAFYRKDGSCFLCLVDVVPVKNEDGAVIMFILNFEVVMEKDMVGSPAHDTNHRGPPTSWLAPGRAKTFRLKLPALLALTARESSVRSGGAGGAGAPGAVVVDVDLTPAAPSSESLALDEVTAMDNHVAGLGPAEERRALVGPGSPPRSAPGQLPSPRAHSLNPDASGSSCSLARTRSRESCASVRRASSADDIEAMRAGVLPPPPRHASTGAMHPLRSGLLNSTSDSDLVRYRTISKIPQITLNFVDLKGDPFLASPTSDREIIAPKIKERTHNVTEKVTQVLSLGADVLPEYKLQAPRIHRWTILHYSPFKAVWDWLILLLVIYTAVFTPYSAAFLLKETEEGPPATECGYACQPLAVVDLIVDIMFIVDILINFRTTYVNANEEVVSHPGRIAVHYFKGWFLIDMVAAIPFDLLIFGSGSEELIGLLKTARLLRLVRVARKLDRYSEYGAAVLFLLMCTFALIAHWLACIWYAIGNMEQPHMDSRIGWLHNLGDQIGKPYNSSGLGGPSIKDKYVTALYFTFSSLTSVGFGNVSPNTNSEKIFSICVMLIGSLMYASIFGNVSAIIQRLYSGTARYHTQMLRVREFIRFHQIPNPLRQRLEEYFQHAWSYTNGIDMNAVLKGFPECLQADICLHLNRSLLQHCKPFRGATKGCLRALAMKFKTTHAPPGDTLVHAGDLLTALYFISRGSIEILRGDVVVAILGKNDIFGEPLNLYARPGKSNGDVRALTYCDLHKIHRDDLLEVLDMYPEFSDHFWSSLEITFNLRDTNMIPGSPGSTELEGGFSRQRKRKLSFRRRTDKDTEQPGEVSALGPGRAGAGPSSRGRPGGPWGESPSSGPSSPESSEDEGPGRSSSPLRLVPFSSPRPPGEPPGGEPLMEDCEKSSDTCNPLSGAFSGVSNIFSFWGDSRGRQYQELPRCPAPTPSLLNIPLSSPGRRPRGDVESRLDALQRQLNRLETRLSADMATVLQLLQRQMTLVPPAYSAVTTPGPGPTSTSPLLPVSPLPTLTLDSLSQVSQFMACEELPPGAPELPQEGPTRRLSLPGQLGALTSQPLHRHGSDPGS
row,Compound,"activation (rescue from dofetilide block), less the hit threshold"
1,O=C(Cn1c(=O)sc2ccccc21)Nc1nc2c(s1)CCCC2,-3.68% (inactive)
2,Cc1cc(NC(=O)CSc2nc3cc(Cl)ccc3c(=O)n2Cc2ccco2)no1,6.67% (active)
3,Cc1ccc(NC(=O)CSc2nnc(CNC(=O)c3ccccc3F)o2)cc1Cl,-8.43% (inactive)
4,NC(=O)Cc1ccc2c(c1)[nH]c1ccccc12,-8.6% (inactive)
5,CCCc1nc2sc3c(c2c(=O)n1NC(=O)CCCl)CCCC3,-1.21% (inactive)
6,COc1ccc(CC(=O)N2N=C(C)CC2(O)C(F)(F)F)cc1 (configuration not stated),-4.8% (inactive)
7,COc1cccc(CNCc2ccc3c(c2)OCO3)c1,-1.37% (inactive)
8,COc1ccc(CN2CC[C@H]3C=CC[C@@H](C(=O)N4CCOCC4)[C@H]3C2=O)cc1OC,5.8% (active)
9,O=C(CSc1ccccn1)N1CCN(S(=O)(=O)c2ccc(Cl)cc2)CC1,-10.1% (inactive)
10,CCOC(=O)c1sc(=S)n2c1[nH]c(=O)c1ccc(C(=O)OC)cc12,77.9% (active)
11,CS(=O)(=O)N(CC(=O)NC1CCCC1)Cc1ccc(F)cc1,1.73% (inactive)
12,CCNC(=S)Nc1ccc(OC(F)(F)F)cc1,-17.9% (inactive)
13,CCOc1ccc(CCN2C(=O)c3cccnc3C2=O)cc1OCC,-5.29% (inactive)
14,Cc1cc(NC(=O)CSc2nc3ccccc3n2CC(C)C)no1,-8.27% (inactive)
15,N#Cc1c(-c2ccc(F)cc2)cc(C2CC2)nc1SCC(=O)c1cccs1,8.07% (active)
16,CC(C)C(=O)Nc1ccc(C(=O)NNC(=O)c2cccs2)cc1,-4.59% (inactive)
17,CCOc1ccc(C(C)=O)cc1COC(=O)CNC(=O)c1cccs1,-15.3% (inactive)
18,COc1ccc(CNC(=O)[C@@H]2CC=C[C@@H]3CCN(C4CC4)C(=O)[C@@H]32)cc1,-7.13% (inactive)
19,CCc1cc2c(=O)c(-c3ccon3)c(N)oc2cc1OC,5.25% (active)
20,Cc1c(C)c2c(OCC(=O)N[C@@H](C(=O)O)c3ccccc3)cc3c(c2oc1=O)CCC(C)(C)O3,-2.69% (inactive)
21,CCC(=O)Nc1cccc(NC(=O)CSc2nnnn2C2CCCC2)c1,-7.7% (inactive)

row,Compound,"activation (rescue from dofetilide block), less the hit threshold"
1,Cc1cc(C)c(NC(=O)CS(=O)CC(=O)Nc2cccnc2)c(C)c1 (configuration not stated),7.98% (active)
2,CCOC(=O)Cc1cc(=O)[nH]c(=O)[nH]1,-4% (inactive)
3,CCC(C(=O)N1CCOCC1)n1c(C(=O)OC)cc2occc21 (configuration not stated),-6.73% (inactive)
4,Cc1c(CN2CCC(CO)(CCOc3ccccc3)CC2)[nH]c2ccc(Cl)cc12,-21.9% (inactive)
5,COc1cc(-c2noc(C3CCCN(S(=O)(=O)c4cccc(Cl)c4)C3)n2)cc(OC)c1OC (configuration not stated),-11.3% (inactive)
6,Cc1cccc(C)c1NC(=O)CCS(=O)(=O)c1cccc2nsnc12,-5.88% (inactive)
7,N#Cc1cccc(CN2CCC(=O)N(CCO)CC2)c1,1.97% (inactive)
8,CC1CCCCC1NC(=O)c1cn(C)c2ccc(S(=O)(=O)N3CCOCC3)cc2c1=O (configuration not stated),-5.24% (inactive)
9,Cc1ccc(CNC(=O)CCNS(=O)(=O)c2cccc3nonc23)cc1,-9.61% (inactive)
10,O=C1c2cccnc2C(=O)N1Cc1cccs1,-8.43% (inactive)
11,COC(=O)[C@H](CC(C)C)NC(=O)N1CCCCC1C (some centres not stated),-7.74% (inactive)
12,O=C(O)CCCCOn1ccnc1,-8.74% (inactive)
13,CC(C)c1ccc2c(c1)c(SC(C)(C)C)c(CC(C)(C)C(=O)O)n2Cc1ccc(Cl)cc1,26.6% (active)
14,CC(N=Cc1nc(-c2ccccc2)oc1O)c1ccccc1 (configuration not stated),-4.74% (inactive)
15,CCOC(=O)C1CCN(c2c(Nc3cc(C)cc(C)c3)c(=O)c2=O)CC1,-11.1% (inactive)
16,CCOC(=O)N1CCN(C(=O)c2ccc(CN(c3ccc(C)c(C)c3)S(C)(=O)=O)cc2)CC1,4.64% (active)
17,COC(=O)c1cn(C)c2ccc(S(=O)(=O)N3CC(C)CC(C)C3)cc2c1=O (configuration not stated),-10.9% (inactive)
18,COCCCNC(=O)/C(C#N)=C/c1c(N2CCCCCC2)nc2ccccn2c1=O,-4.19% (inactive)
19,CC1CCCN(C(=O)c2ccc3c(c2)C(=O)N(CCC2=CCCCC2)C3=O)C1 (configuration not stated),-17.2% (inactive)
20,CCOC(=O)CC(=O)CSc1nc(-c2ccccc2)cc(-c2ccc(Cl)cc2)c1C#N,-4.82% (inactive)
21,O=C1c2ccccc2C(=O)N1CCCc1nc(-c2ccccc2)no1,-6.67% (inactive)

row,Compound,"activation (rescue from dofetilide block), less the hit threshold"
1,Cc1cc(OC(=O)c2c(Cl)cccc2Cl)nc(C)n1,-14.7% (inactive)
2,CCc1ccc(NC(=O)COC(=O)c2cccs2)cc1,-2.35% (inactive)
3,CS(=O)(=O)c1sc(C(=O)NC(=S)Nc2ccc(OC(F)(F)F)cc2)c2c1C=CCC2,6.46% (active)
4,Cc1ccc(NC(=O)CCC(=O)c2ccc(Br)cc2)cc1,1.34% (inactive)
5,CCN(CC)CCCNC(=O)c1c(O)c2cc(F)cc3c2n(c1=O)C(C)CC3 (configuration not stated),-2.1% (inactive)
6,N#Cc1c(N)nc2c(c1N)CC(C(F)(F)F)O2 (configuration not stated),-1.93% (inactive)
7,CC1(C)Cc2cccc(OCC(N)=O)c2O1,-3.71% (inactive)
8,CN(C)c1nc(=Nc2cccc(Cl)c2)ss1,40.5% (active)
9,CC(C)C(NC(=O)c1ccc(Cl)cc1)C(=O)O (configuration not stated),-8.13% (inactive)
10,Nc1nc(SCC(=O)N2CCN(S(=O)(=O)c3ccc(Cl)cc3)CC2)n[nH]1,-4.93% (inactive)
11,CCC1(C)Cc2c(sc3nc(SC)[nH]c(=O)c23)CO1 (configuration not stated),-9.23% (inactive)
12,CCc1ccc(NC(=O)C(=O)N/N=C(\C)CC(=O)NCCOC)cc1,6.83% (active)
13,O=C(/C=C/c1ccco1)NC(=S)N1CCCCC1,-8.68% (inactive)
14,Cc1nc2ccc(C(=O)O)cc2[nH]1,6.97% (active)
15,COc1ccc(CCc2nnc(CCC(=O)NCc3cnn(-c4ccccc4C)c3)o2)cc1,-3.52% (inactive)
16,N#CC1=C(N)N(c2ccc(F)cc2)C(=O)C1,3.49% (inactive)
17,Cc1ccc(C(C)C)cc1OCC(=O)Nc1ccccc1N1CCCC1,-20.3% (inactive)
18,CN(C)CCCn1c(=O)n(Cc2ccccc2)c(=O)c2c3c(sc21)CCCCC3,-10.2% (inactive)
19,CSc1ncccc1C(=O)Nc1nc2ccc(F)cc2s1,-5.7% (inactive)
20,Cc1nn(C)cc1N1C(=O)c2cccc3c(N)ccc(c23)C1=O,-54.8% (inactive)

# — PubChem BioAssay AID1511 (Johns Hopkins Ion Channel Center, 2009)
